In PubChem BioAssay (NCI) one finds growth data, which are given here for 7 compounds.

Some test systems named below: HCT-15 colon; HT29 colon; SNB-75 CNS; SNB-19 CNS; U251 CNS; PC-3 prostate; SK-MEL-5 melanoma; UACC-62 melanoma; LOX IMVI melanoma; SK-MEL-28 melanoma; SK-MEL-2 melanoma; EKVX NSCLC; SN12C renal; UO-31 renal; TK-10 renal; ACHN renal; CAKI-1 renal; A498 renal; MOLT-4 leukemia; CCRF-CEM leukemia.
Holding throughout (experiment): NCI-60 one-dose screen, 48 h (100 = growth as untreated, 0 = no growth, -100 = all killed)
Conditions in all cases: 10 µM unless noted

Structures are written as SMILES. Several values for one entry are separate records, joined by “and”; a condition that tells them apart may be missing. Equal entries are not always repeated. This is part of a sample that, as a whole, favours compounds with a hit. Of some 83,000 tested, about 20% had one in any assay.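 Interpretation: 100, growth as untreated; towards 0, rising growth inhibition; 0, no net growth; 0 to -100, cell death. Compounds scoring below 10 were considered active.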 A number with no mark means an inactive call. Activity calls are given as the source filed them.

Consider `C=C(c1ccc(C(=O)O)cc1)c1cc2c(cc1C)C(C)(C)CCC2(C)C`, for which the growth in the experiment on HCT-15 colon is 74.7% and 65.1%; with HT29 colon, 93.2% and 62.7%; in the experiment on SNB-75 CNS it was 94.9% and 82.7%; in the experiment with SNB-19 CNS, 75.2% and 79.6%; in the experiment with U251 CNS it was 84.1% and 62.8%; with PC-3 prostate, 68.9%. For the same compound, the growth with SK-MEL-5 melanoma is 83% and 76.6%; in the experiment on UACC-62 melanoma, 74.3% and 58.7%; in the experiment on LOX IMVI melanoma it was 80.2% and 81.8%; with SK-MEL-28 melanoma, 137% and 72.9%; with SK-MEL-2 melanoma, 47.7% and 56.2%; in the experiment with EKVX NSCLC, 57.5% and 56.7%. Further, the growth in the experiment on SN12C renal is 87.5% and 77.5%; in the experiment on UO-31 renal, 71.3% and 66.9%; with TK-10 renal, 89.8%; in the experiment on ACHN renal, 74.1% and 57.5%; in the experiment on CAKI-1 renal, 70.4% and 82.1%; in the experiment with A498 renal it was 133% and 110%. The growth in the experiment on MOLT-4 leukemia was 71.2% and 79.4%.
For `C#CCOc1cccc(Nc2ncc3ncn(C4CCN(C(=O)CCl)C4)c3n2)c1` (centres undefined), the growth with HCT-15 colon was 6.97% [6.25 µM] (active); in the experiment on HT29 colon, 23.4% [6.25 µM]; with SNB-75 CNS, 72.6% [6.25 µM]; in the experiment on SNB-19 CNS it was 64.6% [6.25 µM]; in the experiment with U251 CNS, 43.2% [6.25 µM]; with PC-3 prostate, 74.9% [6.25 µM]. Besides, the growth is 39.1% [6.25 µM] in the experiment with SK-MEL-5 melanoma; 44.8% [6.25 µM] with UACC-62 melanoma; -55.1% [6.25 µM] (active) with LOX IMVI melanoma; 78% [6.25 µM] in the experiment on SK-MEL-28 melanoma; 61.9% [6.25 µM] with SK-MEL-2 melanoma; 91.3% [6.25 µM] in the experiment on EKVX NSCLC. Further, the growth was 13.2% [6.25 µM] in the experiment on SN12C renal; 29.9% [6.25 µM] with UO-31 renal; -34.9% [6.25 µM] (active) in the experiment with TK-10 renal; -31.2% [6.25 µM] (active) in the experiment on ACHN renal; 49.3% [6.25 µM] in the experiment on CAKI-1 renal; 89.2% [6.25 µM] in the experiment on A498 renal. Further, the growth in the experiment with MOLT-4 leukemia was 5.59% [6.25 µM] (active).
In the case of `NNCCc1ccccc1`, the growth with HCT-15 colon was 99.7% and 91.6%; in the experiment with HT29 colon, 96.5% and 100%; in the experiment on SNB-75 CNS, 107% and 78.7%; in the experiment with SNB-19 CNS it was 98.5% and 102%; in the experiment with U251 CNS, 104% and 93.7%; with PC-3 prostate, 92% and 94.6%. The growth in the experiment on SK-MEL-5 melanoma was 90.7% and 93.7%; in the experiment on UACC-62 melanoma, 89.9%; in the experiment on LOX IMVI melanoma, 98.2% and 88%; in the experiment on SK-MEL-28 melanoma it was 110% and 95.5%; with SK-MEL-2 melanoma it was 100% and 106%; in the experiment with EKVX NSCLC it was 101% and 86.2%. Also, the growth is 96.2% and 93% in the experiment on SN12C renal; 77.5% in the experiment with UO-31 renal; 118% in the experiment on TK-10 renal; 92% and 89.9% in the experiment with ACHN renal; 99.7% and 88.3% with CAKI-1 renal; 105% and 88.4% with A498 renal. Moreover, the growth with MOLT-4 leukemia is 104% and 96.4%.
For `Cc1nnc(NS(=O)(=O)c2ccc(N=Nc3ccc(N)nc3N)cc2)s1`, the growth with HCT-15 colon was 99.7% and 107%; with HT29 colon, 108% and 104%; in the experiment on SNB-75 CNS it was 92% and 89.6%; in the experiment on SNB-19 CNS it was 100% and 112%; in the experiment on U251 CNS, 105% and 106%; with PC-3 prostate it was 93.8% and 98.2%. Moreover, the growth in the experiment with SK-MEL-5 melanoma is 117%; in the experiment on UACC-62 melanoma, 97% and 111%; in the experiment on LOX IMVI melanoma, 93.2% and 101%; with SK-MEL-28 melanoma, 111% and 116%; in the experiment with SK-MEL-2 melanoma it was 104% and 116%; with EKVX NSCLC, 104% and 105%. The growth is 92.3% and 105% in the experiment on SN12C renal; 76.1% and 80.1% with UO-31 renal; 112% and 111% in the experiment on TK-10 renal; 103% and 110% in the experiment on ACHN renal; 98% and 96% with CAKI-1 renal; 99.7% and 123% with A498 renal. In addition, in the experiment on MOLT-4 leukemia, the growth was 102% and 96.3%.
With `Cc1cc(N2CCN(CC(=O)Nc3ccc4c(ccn4Cc4ccccc4)c3)CC2)nc(N2CCCCCC2)n1`, the growth with HCT-15 colon is 28.2%; in the experiment with HT29 colon, 5.17% (active); in the experiment on SNB-75 CNS it was 66.6%; in the experiment with SNB-19 CNS, 57.3%; in the experiment on U251 CNS it was 38.4%; in the experiment with PC-3 prostate, 28.2%. Moreover, the growth with SK-MEL-5 melanoma is 49.2%; in the experiment with UACC-62 melanoma it was 43.2%; in the experiment with LOX IMVI melanoma, 34.9%; with SK-MEL-28 melanoma, 63.4%; with SK-MEL-2 melanoma, 64%; with EKVX NSCLC it was 57.5%. For the same compound, the growth in the experiment with SN12C renal is 54.8%; with UO-31 renal, -1.98% (active); with TK-10 renal, 73.1%; with ACHN renal, 57.5%; with CAKI-1 renal, 31.9%; in the experiment with A498 renal it was 5.69% (active). Also, the growth with MOLT-4 leukemia was 44.3%.
For `Cc1ccc(S(=O)(=O)Nc2cc(Sc3ccccc3)c(O)c3ccccc23)cc1`, the growth was 91.9% in the experiment on HCT-15 colon; 120% in the experiment with HT29 colon; 98.4% in the experiment on SNB-75 CNS; 105% with SNB-19 CNS; 16.1% with U251 CNS; 34.6% with PC-3 prostate. Also, the growth in the experiment with SK-MEL-5 melanoma is 41.8%; in the experiment with UACC-62 melanoma it was 42.9%; in the experiment on LOX IMVI melanoma, 2.72% (active); with SK-MEL-28 melanoma, 84.8%; in the experiment on SK-MEL-2 melanoma, 81.8%; in the experiment on EKVX NSCLC, 116%. Moreover, the growth with SN12C renal is 64.2%; with UO-31 renal it was 64%; in the experiment with TK-10 renal it was 111%; in the experiment with ACHN renal it was 91.5%; in the experiment on CAKI-1 renal, 73.1%; in the experiment with A498 renal it was 70%. Further, the growth was 12.7% in the experiment on CCRF-CEM leukemia and -32.2% (active) in the experiment with MOLT-4 leukemia.
Consider `CONC1=Nc2cc(NC(N)=NCc3ccccc3)c(N(C)C3CCCCC3)cc2OC1`, for which the growth was 101% with HCT-15 colon; 29.5% with HT29 colon; 40.9% in the experiment on SNB-75 CNS; 68.8% in the experiment with SNB-19 CNS; 53.1% with U251 CNS; 51.1% in the experiment on PC-3 prostate. The growth is 74.9% in the experiment on SK-MEL-5 melanoma; 70.1% with UACC-62 melanoma; 50.2% in the experiment on LOX IMVI melanoma; 87.9% in the experiment with SK-MEL-28 melanoma; 91.5% with SK-MEL-2 melanoma; 62% with EKVX NSCLC. The growth was 64.8% in the experiment on SN12C renal; 75.5% with UO-31 renal; 82.3% in the experiment on TK-10 renal; 79.1% in the experiment on ACHN renal; 93.7% in the experiment on CAKI-1 renal; 82.4% with A498 renal. In addition, the growth with MOLT-4 leukemia is 54.2%.
